Source: PubChem BioAssay (NCATS)
“And” between values parts separate entries of the source, which are not always exact repeats. Identical values can stand only once. Results filed as inconclusive are left out. A call without a number means that no potency is given here. The source made the active and inactive calls. Unless noted, the call rests on the fitted dose curve; in most records, active means well fitted curve in the direction sought with a large enough effect; inconclusive means small, poorly fitted or top-dose-only effect, or another doubt; inactive means no such curve, though single readings can be large; an effect the other way counts as inactive or inconclusive.

Assays:
[1] = Cell Viability - SK-N-SH (AID 435; calls by dose curve;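 further: potency means the concentration at half of the fitted maximal effect; compound exposure lasted 40 h at 37 °C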); conditions: SK-N-SH neuroblastoma cell viability qHTS
How it was run: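 Luminescent ATP signal served as the viability read-out after 40 hours of compound treatment of human neuroblastoma SK-N-SH cells. Concentration-response data, scaled between DMSO and 100 uM tamoxifen, gave AC50 values by standard Hill modeling.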

[2] = Cell Viability - H-4-II-E (AID 543); conditions: H-4-II-E rat hepatoma viability; series mostly up to 92.2 µM; further: nearly all actives have a fitted effect of over 35% in size
How it was run: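 Here, cytotoxicity is measured in the rat hepatoma line H-4-II-E as loss of intracellular ATP after 40 hr compound treatment, detected by luciferase luminescence.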

[3] = Cell Viability - Renal Proximal Tubule (AID 545); conditions: renal proximal tubule cells viability, primary cells of rat origin; activity change, negative = cytotoxicity: at 91.7 µM (top of the series); further: nearly all actives have a fitted effect of over 40% in size
How it was run: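 Luminescent ATP signal (CellTiter-Glo) served as the viability read-out after 40 hr compound exposure of freshly isolated rat proximal tubule cells at 37 °C. Concentration-dependent ATP loss was fitted with the Hill equation to give AC50.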

[4] = Cell Viability - LYMP2-001 (AID 921); conditions: LYMP2-001 lymphoblastoid cell viability; series mostly up to 92.2 µM;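 further: cells exposed to compound for 24 h at 37 °C; nearly all actives have a fitted effect of over 70% in size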
How it was run: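 Steps: seed 2500 lymphoblastoid cells/well; 5 hr, 37 C; add compound; 24 hr, 37 C; CellTiter-Glo reagent, 30 min room temperature; read luminescence. Concentration-response modeled by Hill equation for AC50.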

[5] = MultiTox-Fluor Cytotoxicity Assay - LYMP1-001 - Live Cells (AID 947); conditions: LYMP1-001 lymphoblastoid cells, live-cell protease fluorescence viability; series mostly up to 92.2 µM
[6] = MultiTox-Fluor Cytotoxicity Assay - LYMP1-002 - Dead Cells (AID 960); conditions: LYMP1-002 lymphoblastoid cells, dead-cell protease fluorescence; series mostly up to 46.1 µM;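 further: cells exposed to compound for 16 h at 37 °C; nearly all actives have a fitted effect of over 60% in size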
How it was run: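 Acute cytotoxicity in a human lymphoblastoid line is scored as rising dead-cell protease signal after 16 hr exposure at 37 C, measured fluorometrically (485/520).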

[7] = Cell Viability - LYMP2-005 (AID 967); conditions: LYMP2-005 lymphoblastoid cell viability; series mostly up to 92.2 µM;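 further: cells exposed to compound for 24 h at 37 °C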
How it was run: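 Acute cytotoxicity is scored as a concentration-dependent drop in intracellular ATP in human lymphoblastoid LYMP2-005 cells after 24 h compound treatment. ATP is quantified by luciferase luminescence, and AC50 is derived by Hill-equation modelling.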

[8] = Cell Viability - LYMP2-009 (AID 968); conditions: LYMP2-009 lymphoblastoid cell viability; series mostly up to 92.2 µM;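 further: cells exposed to compound for 24 h at 37 °C; nearly all actives have a fitted effect of over 55% in size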
[9] = Cell Viability - LYMP2-015 (AID 971); conditions: LYMP2-015 lymphoblastoid cell viability; series mostly up to 92.2 µM; further: nearly all actives have a fitted effect of over 55% in size
How it was run: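 Acute toxicity was scored as a concentration-dependent drop in intracellular ATP in lymphoblastoid cells after 24 hr compound exposure in complete medium. Detection used CellTiter-Glo luciferase luminescence.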

[10] = Cell Viability - LYMP2-017 (AID 972); conditions: LYMP2-017 lymphoblastoid cell viability; series mostly up to 92.2 µM;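 further: cells exposed to compound for 24 hours at 37 °C; nearly all actives have a fitted effect of over 55% in size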
How it was run: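 Steps: plate 2500 lymphoblastoid cells per well; incubate 5 hr at 37 C; add compound across a concentration series and incubate 24 hr at 37 C; add CellTiter-Glo and read luminescence after 30 min at room temperature; fit Hill curves for AC50.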

[11] = Cell Viability - LYMP2-006 (AID 978); conditions: LYMP2-006 lymphoblastoid cell viability, qHTS; series mostly up to 92.2 µM;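 further: cells exposed to compound for 24 hours; nearly all actives have a fitted effect of over 60% in size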
How it was run: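 Cells are seeded at 2500 per well and rested 5 hr at 37 C. Compounds are added across a concentration series for 24 hr at 37 C, after which ATP is quantified by luciferase luminescence.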

[12] = Cell Viability - LYMP2-010 (AID 981); conditions: LYMP2-010 lymphoblastoid cell viability, qHTS; series mostly up to 92.2 µM;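 further: cells exposed to compound for 24 hours at 37 °C; nearly all actives have a fitted effect of over 55% in size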
How it was run: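 Acute toxicity is scored as a concentration-dependent loss of cellular ATP in human lymphoblastoid cells after 24 hr compound exposure in complete medium. Tetraoctylammonium bromide is the positive control.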

[13] = qHTS assay for small molecule agonists of retinoid X receptor alpha signaling (AID 588544); conditions: HEK293T RXRa-UAS-bla, beta-lactamase reporter, 18 h; 530 nm emission
[14] = biological target: Thyroid hormone receptor beta (Homo sapiens) (UniProt P10828); experiment: qHTS assay for small molecule agonists of thyroid hormone receptor beta signaling (AID 588545; calls by dose curve); conditions: TR-UAS-bla GripTite HEK 293, beta-lactamase ratio, agonist mode, 18 h; series mostly up to 76.7 µM
Thyroid hormone receptor beta (Homo sapiens), sequence (P10828 whole entry, looked up): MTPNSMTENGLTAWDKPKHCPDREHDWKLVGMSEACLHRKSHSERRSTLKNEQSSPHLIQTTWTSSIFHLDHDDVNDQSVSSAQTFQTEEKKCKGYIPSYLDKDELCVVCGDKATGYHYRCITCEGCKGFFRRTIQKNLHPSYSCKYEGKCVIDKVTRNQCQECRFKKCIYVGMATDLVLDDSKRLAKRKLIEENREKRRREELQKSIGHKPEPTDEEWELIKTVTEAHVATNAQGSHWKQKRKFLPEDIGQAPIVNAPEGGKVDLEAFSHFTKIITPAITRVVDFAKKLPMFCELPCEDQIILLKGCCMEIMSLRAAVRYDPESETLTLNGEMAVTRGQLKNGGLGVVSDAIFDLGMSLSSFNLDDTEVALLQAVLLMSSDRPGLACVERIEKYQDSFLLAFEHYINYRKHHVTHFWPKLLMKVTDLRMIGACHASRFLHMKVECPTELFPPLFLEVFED
How it was run: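 Efficacy and EC50 values derive from Hill fits of qHTS titration data, normalized to 10 nM T3 and DMSO-only wells. HEK 293 reporter cells were stimulated for 18 hrs at 37 C, with beta-lactamase activity measured by CCF4 fluorescence.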

[15] = biological target: Thyroid hormone receptor beta (Homo sapiens) (UniProt P10828); experiment: qHTS assay for small molecule antagonists of thyroid hormone receptor beta signaling (AID 588547; active means well fitted inhibition curve with a large enough effect in the signal ratio, with a control signal flat, not every such curve was filed as active; the % refers to the signal ratio;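 further: cells stimulated with 0.4 nM T3 agonist during compound exposure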); conditions: TR-UAS-bla HEK293, beta-lactamase ratio, antagonist mode, 18 h
How it was run: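 TR-UAS-bla GripTite HEK293 cells in 2% charcoal/dextran FBS medium; compounds 0.59 nM to 92 uM with T3 at 0.4nM final, 18 h at 37 C. Beta-lactamase read by CCF4 fluorescence (460/530 nm); Hill fits gave IC50 and efficacy.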

[16] = qHTS assay for small molecule disruptors of the mitochondrial membrane potential - 1 hr assay (AID 651754; calls by dose curve; further: nearly all actives have a fitted effect of over 35% in size; further: potency means the concentration at half of the fitted maximal effect); conditions: series mostly up to 92.2 µM
How it was run: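 Steps: seed HepG2 cells and let attach overnight; pin-transfer compound or vehicle; incubate 1 hr at 37C; add Mito-MPS dye for 30 min; read two-channel fluorescence for monomer and aggregate forms.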

[17] = qHTS assay for small molecule disruptors of the mitochondrial membrane potential - 5 hr assay (AID 651755; calls by dose curve; further: nearly all actives have a fitted effect of over 40% in size; further: potency means the concentration at half of the fitted maximal effect); conditions: JC-1-type ratio dye; series mostly up to 92.2 µM
How it was run: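 HepG2 cells (2,000/well), attached overnight, exposed to compound 5 hr at 37C, then Mito-MPS dye 30 min. Fluorescence read for monomers (490/535 nm) and aggregates (540/590 nm).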

[18] = qHTS assay for small molecule agonists of the antioxidant response element (ARE) signaling pathway measured by Nrf2-dependant transcriptional activity (AID 720636; active means well fitted curve in the direction sought with a large enough effect in the repeat runs; an effect the other way counts as inactive or inconclusive;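 further: HepG2 cells with an ARE-driven luciferase reporter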); conditions: ARE-luc HepG2, Nrf2 luciferase reporter, 16 h; series mostly up to 92.4 µM
How it was run: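 Cells: ARE-luc HepG2 with Nrf2-responsive luciferase. Medium contained 1% dialyzed FBS. Compound exposure lasted 16 hr at 37 C and 5% CO2, followed by ONE-Glo luciferase detection.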

[19] = biological target: Nuclear receptor subfamily 1 group I member 2 (Rattus norvegicus) (UniProt Q9R1A7); experiment: qHTS assay for small molecule activators of the rat pregnane X receptor (rPXR) signaling pathway (AID 651751; call rule not given here); conditions: rPXR reporter cells, luciferase (One-Glo), 24 h
Nuclear receptor subfamily 1 group I member 2 (Rattus norvegicus), sequence (Q9R1A7 whole entry, looked up): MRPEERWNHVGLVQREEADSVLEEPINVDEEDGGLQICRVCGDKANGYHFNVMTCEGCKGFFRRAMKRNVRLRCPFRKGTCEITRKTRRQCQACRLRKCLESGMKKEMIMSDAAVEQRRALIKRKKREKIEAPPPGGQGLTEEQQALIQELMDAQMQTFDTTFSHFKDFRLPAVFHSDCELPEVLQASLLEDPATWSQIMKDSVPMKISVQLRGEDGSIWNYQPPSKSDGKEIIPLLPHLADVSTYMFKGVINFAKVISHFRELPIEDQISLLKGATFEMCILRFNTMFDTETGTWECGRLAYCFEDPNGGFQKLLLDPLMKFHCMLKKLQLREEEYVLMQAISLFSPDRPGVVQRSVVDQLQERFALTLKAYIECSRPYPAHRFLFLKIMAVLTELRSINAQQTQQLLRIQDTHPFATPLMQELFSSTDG

[20] = Cell Viability - N2a (AID 540); conditions: N2a mouse neuroblastoma cell viability; activity change, negative = cytotoxicity: at 92.2 µM (top of the series);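 further: cells exposed to compound for 40 h at 37 °C; nearly all actives have a fitted effect of over 45% in size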
How it was run: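 First, 1500 N2a cells per well incubate 5 hr at 37 °C; next, compounds are added and incubated 40 hr at 37 °C; finally CellTiter-Glo is added and luminescence read after 20 min, with AC50 derived by Hill modeling.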

Row | Compound | Potency [1] | Potency [2] | Potency [3] | Potency [4] | Potency [5] | Potency [6] | Potency [7] | Potency [8] | Potency [9] | Potency [10] | Potency [11] | Potency [12] | max response [13] | Potency [14] | activity change % (negative = inhibition) [15] | Potency [16] | Potency [17] | Potency [18] | max response [19] | activity change, negative = cytotoxicity [20]
1 | Oc1ccc2c(c1)OCO2 | > 92 µM (inactive) | inactive | inactive | inactive | inactive | inactive | inactive | inactive | inactive | inactive | inactive | inactive | -4.36% | inactive | 5.85% (inactive) | inactive | inactive | inactive | -0.719% (inactive) | –
2 | COc1ccc(C)cc1N | > 92 µM (inactive) | inactive | inactive | inactive | inactive | inactive | inactive | inactive | inactive | inactive | inactive | inactive | -1.98% | – | -19.2% (inactive) | inactive | inactive | inactive | 8.96% (inactive) | -14.1% (inactive)
3 | CCNC(=S)NCC | > 92 µM (inactive) | inactive | inactive | inactive | inactive | inactive | inactive | inactive | inactive | inactive | inactive | inactive | -2.72% | – | -1.42% (inactive) | inactive | inactive | inactive | -0.653% (inactive) | -22% (inactive)
4 | O=[N+]([O-])c1cccc(I)c1 | > 92 µM (inactive) | inactive | inactive | inactive | inactive | inactive | inactive | inactive | inactive | inactive | inactive | inactive | -0.727% | inactive | -8.55% (inactive) | inactive | inactive | inactive | -1.98% (inactive) | -10.4% (inactive)
5 | c1cc2c3c(c1)ccc1cccc(c13)C2 | > 92 µM (inactive) | inactive | inactive | inactive | inactive | inactive | inactive | – | inactive | inactive | inactive | inactive | -13.6% | inactive | -0.0299% (inactive) | inactive | inactive | inactive | -0.774% (inactive) | 0.332% (inactive)
6 | C/C(Cl)=C/CCl | > 92 µM (inactive) | inactive | inactive | inactive | inactive | – | inactive | inactive | inactive | inactive | inactive | inactive | -5.41% | inactive | 0.318% (inactive) | inactive | inactive | inactive | -2.47% (inactive) | -6.1% (inactive)
7 | C1CCCNCC1 | > 92 µM (inactive) | inactive | inactive | inactive | inactive | – | inactive | inactive | inactive | inactive | inactive | inactive | -9.69% | inactive | -19.9% (inactive) | – | inactive | inactive | 1.16% (inactive) | -7.29% (inactive)
8 | CC(=O)OC1CC(C)OC(C)O1 (stereo unspecified) | > 92 µM (inactive) | inactive | inactive | inactive | inactive | inactive | inactive | inactive | inactive | inactive | inactive | inactive | -9.84% and -8.03% | inactive | -11% (inactive) and -10.6% (inactive) | inactive | inactive | inactive | -2.44% (inactive) and 3.14% (inactive) | 7.5% (inactive)
9 | OCC(CBr)(CBr)CBr | > 92 µM (inactive) | inactive | inactive | inactive | inactive | – | inactive | inactive | inactive | inactive | inactive | inactive | -4.28% | inactive | -0.909% (inactive) | inactive | inactive | inactive | 6.71% (inactive) | –
10 | Oc1c(Cl)cc(Cl)c(Cl)c1Cl | > 92 µM (inactive) | inactive | inactive | inactive | inactive | – | inactive | inactive | inactive | inactive | inactive | inactive | 23.7% and -14.7% | inactive | -15.9% (inactive) and 13.1% (inactive) | 42.2 µM (active) | 37.6 µM (active) | inactive | -11.7% (inactive) and -1.19% (inactive) | –
11 | COc1ccc(C(=O)Nc2ccccc2)cc1[N+](=O)[O-] | > 92 µM (inactive) | inactive | inactive | inactive | inactive | – | inactive | inactive | inactive | – | inactive | inactive | – | inactive | 2.48% (inactive) | 33.5 µM (active) | 37.6 µM (active) | – | – | -4% (inactive)
12 | CC(C)COC(=O)COc1cc(Cl)c(Cl)cc1Cl | > 92 µM (inactive) | inactive | inactive | inactive | inactive | inactive | inactive | inactive | inactive | inactive | inactive | inactive | -5.32% | inactive | 14.2% (inactive) | – | – | inactive | -2.47% (inactive) | 8.53% (inactive)
13 | CC(C)OCC1CO1 (stereo unspecified) | > 92 µM (inactive) | inactive | inactive | inactive | inactive | – | inactive | inactive | inactive | inactive | inactive | inactive | -12.5% | inactive | 8.25% (inactive) | inactive | inactive | inactive | 3.69% (inactive) | -7.39% (inactive)
